Columns and labels:
Experiment in all cases: DAPPL (digital affinity profiling via proximity ligation, sequencing); 10 mM Tris-HCl pH 7.5, 50 mM NaCl, 1 mM DTT, 4% glycerol, room temperature, 30 min; GST-TFs on glutathione beads, 16-mer random dsDNA library, 0.1% formaldehyde crosslink after washing; high values mean tight binding
Conditions in all cases: protein: recombinant; tags: N-terminal GST; dsDNA, one strand shown
FEV = target: T1, FEV (Homo sapiens, UniProt Q99581 1-238)
T1 sequence: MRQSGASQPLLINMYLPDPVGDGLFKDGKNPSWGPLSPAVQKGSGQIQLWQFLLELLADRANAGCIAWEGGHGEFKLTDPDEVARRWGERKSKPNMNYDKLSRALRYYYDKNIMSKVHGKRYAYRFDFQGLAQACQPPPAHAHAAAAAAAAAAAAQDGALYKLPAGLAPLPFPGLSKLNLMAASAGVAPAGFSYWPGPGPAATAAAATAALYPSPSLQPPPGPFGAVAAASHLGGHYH
Procedure, shortened: (§1)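 A tag-only sample was pooled with DNA-barcoded human transcription factors that had been expressed in yeast as GST fusions and captured on glutathione beads. The pools were incubated for 30 min at room temperature with 200 nmole of a random double-stranded 16-mer DNA library in Tris/NaCl/DTT/glycerol buffer, then washed, crosslinked with 0.1% formaldehyde, proximity-ligated (BsaI/T4 ligase, 1 h, 37 °C), PCR-amplified and sequenced on an Illumina NextSeq500. Binding signal is each hexamer's read frequency for a factor divided by its frequency for the tag-only sample.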

ETV5 = ETV5 (Homo sapiens, UniProt P41161 1-510)
Procedure, shortened: as §1

SPIC = target: T2, SPIC (Homo sapiens, UniProt Q8N5J4 1-248)
T2 sequence: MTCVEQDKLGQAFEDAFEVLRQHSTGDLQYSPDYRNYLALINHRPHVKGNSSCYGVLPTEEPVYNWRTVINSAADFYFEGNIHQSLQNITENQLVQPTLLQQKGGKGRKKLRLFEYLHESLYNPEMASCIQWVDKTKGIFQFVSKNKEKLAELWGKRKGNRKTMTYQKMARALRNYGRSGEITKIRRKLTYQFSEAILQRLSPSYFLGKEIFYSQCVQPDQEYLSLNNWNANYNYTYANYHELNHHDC
Procedure, shortened: as §1

ELF4 = ELF4 (Homo sapiens, UniProt Q99607 1-663)
Procedure, shortened: as §1

ELK4 = target: T3, ELK4 (Homo sapiens, UniProt P28324-2 1-405)
T3 sequence: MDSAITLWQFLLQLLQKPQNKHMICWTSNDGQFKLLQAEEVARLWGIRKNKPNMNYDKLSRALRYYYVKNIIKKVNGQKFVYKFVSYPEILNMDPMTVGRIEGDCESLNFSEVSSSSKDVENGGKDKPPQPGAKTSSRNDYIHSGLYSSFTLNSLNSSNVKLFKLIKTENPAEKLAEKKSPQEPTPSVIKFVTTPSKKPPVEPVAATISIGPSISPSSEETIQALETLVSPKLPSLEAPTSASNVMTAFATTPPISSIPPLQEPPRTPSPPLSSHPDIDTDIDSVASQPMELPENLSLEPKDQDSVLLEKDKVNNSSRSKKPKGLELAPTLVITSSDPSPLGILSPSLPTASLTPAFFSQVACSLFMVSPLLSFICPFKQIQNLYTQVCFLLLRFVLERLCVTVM
Procedure, shortened: as §1

ETV2 = target: T4, ETV2 (Homo sapiens, UniProt O00321 1-342)
T4 sequence: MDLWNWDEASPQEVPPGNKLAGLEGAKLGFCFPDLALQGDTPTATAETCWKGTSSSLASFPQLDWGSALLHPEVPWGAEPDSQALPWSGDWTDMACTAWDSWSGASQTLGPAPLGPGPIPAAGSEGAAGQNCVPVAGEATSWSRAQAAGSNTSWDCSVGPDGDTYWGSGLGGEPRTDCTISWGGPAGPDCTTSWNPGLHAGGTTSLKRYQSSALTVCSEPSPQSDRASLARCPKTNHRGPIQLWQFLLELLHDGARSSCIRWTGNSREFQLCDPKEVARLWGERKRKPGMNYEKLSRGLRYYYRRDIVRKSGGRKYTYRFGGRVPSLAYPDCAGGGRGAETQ
Procedure, shortened: as §1

ELF3 = target: T5, ELF3 (Homo sapiens, UniProt P78545 1-371)
T5 sequence: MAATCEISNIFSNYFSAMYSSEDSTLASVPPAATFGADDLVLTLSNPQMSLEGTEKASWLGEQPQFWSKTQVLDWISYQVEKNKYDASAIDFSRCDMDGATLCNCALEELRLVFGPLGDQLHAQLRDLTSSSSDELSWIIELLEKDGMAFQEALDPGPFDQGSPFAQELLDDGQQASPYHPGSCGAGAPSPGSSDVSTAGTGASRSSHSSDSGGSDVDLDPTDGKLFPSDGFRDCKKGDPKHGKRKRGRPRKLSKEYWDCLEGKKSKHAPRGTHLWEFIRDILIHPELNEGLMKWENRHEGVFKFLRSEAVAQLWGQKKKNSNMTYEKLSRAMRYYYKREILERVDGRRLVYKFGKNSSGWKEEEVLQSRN
Procedure, shortened: as §1

CRX = CRX (Homo sapiens, UniProt O43186 1-299)
Procedure, shortened: as §1

ETV1 = ETV1 (Homo sapiens, UniProt P50549 1-477)
Procedure, shortened: as §1

ERF = target: T6, ERF (Homo sapiens, UniProt P50548 1-548)
T6 sequence: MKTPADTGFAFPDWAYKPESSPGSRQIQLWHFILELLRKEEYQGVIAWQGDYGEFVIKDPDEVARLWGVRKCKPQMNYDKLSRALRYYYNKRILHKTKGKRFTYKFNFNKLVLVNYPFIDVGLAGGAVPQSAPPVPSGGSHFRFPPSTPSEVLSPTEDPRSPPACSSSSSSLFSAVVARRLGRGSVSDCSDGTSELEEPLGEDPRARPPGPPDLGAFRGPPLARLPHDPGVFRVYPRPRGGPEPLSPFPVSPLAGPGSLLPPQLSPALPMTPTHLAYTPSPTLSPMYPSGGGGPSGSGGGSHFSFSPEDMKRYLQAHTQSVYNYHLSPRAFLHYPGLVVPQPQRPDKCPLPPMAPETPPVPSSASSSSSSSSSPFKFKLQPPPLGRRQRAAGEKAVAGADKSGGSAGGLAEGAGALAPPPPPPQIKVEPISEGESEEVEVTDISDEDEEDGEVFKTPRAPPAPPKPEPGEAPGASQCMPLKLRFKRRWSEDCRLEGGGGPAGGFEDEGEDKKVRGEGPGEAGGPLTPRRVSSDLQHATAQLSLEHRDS
Procedure, shortened: as §1

ETV3L = target: T7, ETV3L (Homo sapiens, UniProt Q6ZN32 1-361)
T7 sequence: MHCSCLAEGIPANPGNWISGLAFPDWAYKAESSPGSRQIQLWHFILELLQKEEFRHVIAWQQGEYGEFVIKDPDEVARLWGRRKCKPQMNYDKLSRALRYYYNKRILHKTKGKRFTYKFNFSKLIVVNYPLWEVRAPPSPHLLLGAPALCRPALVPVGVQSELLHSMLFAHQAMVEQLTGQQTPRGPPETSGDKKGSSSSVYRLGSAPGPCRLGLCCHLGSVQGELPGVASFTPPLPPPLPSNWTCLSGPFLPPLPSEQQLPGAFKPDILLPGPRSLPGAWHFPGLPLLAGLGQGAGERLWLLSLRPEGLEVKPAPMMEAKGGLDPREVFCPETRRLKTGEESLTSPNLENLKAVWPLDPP
Procedure, shortened: as §1

ETS2 = target: T8, ETS2 (Homo sapiens, UniProt P15036 1-469)
T8 sequence: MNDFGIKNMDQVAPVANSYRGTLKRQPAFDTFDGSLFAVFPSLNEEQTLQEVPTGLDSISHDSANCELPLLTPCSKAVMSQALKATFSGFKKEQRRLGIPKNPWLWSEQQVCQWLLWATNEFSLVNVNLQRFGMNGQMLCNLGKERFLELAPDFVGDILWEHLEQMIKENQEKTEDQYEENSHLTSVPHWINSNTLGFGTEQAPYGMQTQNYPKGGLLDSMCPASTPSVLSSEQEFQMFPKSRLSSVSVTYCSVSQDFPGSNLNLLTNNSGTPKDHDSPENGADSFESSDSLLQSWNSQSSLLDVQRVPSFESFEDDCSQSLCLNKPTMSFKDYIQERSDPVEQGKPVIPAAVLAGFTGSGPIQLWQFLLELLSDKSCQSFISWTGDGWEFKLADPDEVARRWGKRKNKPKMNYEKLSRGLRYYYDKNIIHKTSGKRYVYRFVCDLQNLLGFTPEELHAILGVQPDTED
Procedure, shortened: as §1

SPDEF = target: T9, SPDEF (Homo sapiens, UniProt O95238 1-335)
T9 sequence: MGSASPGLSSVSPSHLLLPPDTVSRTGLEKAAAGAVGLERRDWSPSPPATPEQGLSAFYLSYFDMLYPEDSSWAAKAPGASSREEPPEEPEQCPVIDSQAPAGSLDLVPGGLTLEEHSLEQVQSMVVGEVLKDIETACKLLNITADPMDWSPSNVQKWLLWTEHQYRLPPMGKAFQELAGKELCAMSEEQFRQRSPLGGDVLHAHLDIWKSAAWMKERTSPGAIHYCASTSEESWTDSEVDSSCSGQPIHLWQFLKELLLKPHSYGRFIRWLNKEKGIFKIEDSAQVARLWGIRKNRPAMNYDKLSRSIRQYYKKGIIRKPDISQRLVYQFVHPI
Procedure, shortened: as §1

ETV7 = target: T10, ETV7 (Homo sapiens, UniProt Q9Y603 1-341)
T10 sequence: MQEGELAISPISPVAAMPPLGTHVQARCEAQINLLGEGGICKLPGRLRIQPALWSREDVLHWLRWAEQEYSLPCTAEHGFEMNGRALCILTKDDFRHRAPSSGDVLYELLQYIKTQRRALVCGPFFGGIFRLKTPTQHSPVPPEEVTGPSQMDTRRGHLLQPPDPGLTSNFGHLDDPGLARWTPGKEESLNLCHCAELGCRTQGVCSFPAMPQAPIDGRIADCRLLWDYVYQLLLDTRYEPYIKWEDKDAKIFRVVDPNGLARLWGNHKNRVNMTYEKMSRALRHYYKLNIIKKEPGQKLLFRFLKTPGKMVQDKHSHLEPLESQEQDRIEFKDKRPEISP
Procedure, shortened: as §1

ELF5 = target: T11, ELF5 (Homo sapiens, UniProt Q9UKW6-2 1-255)
T11 sequence: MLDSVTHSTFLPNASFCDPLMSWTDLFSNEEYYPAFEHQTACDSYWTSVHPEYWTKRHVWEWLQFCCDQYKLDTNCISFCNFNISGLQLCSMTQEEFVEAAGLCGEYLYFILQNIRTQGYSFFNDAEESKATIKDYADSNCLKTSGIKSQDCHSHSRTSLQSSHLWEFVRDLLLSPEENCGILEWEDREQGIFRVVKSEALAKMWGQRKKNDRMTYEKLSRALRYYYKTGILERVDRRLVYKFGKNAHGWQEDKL
Procedure, shortened: as §1

ETV3 = target: T12, ETV3 (Homo sapiens, UniProt P41162-2 1-143)
T12 sequence: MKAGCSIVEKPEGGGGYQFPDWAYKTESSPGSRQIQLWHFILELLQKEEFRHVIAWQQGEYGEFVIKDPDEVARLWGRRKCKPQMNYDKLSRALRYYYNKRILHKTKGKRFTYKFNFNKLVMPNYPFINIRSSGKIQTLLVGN
Procedure, shortened: as §1

ETV6 = ETV6 (Homo sapiens, UniProt P41212 1-452)
Procedure, shortened: as §1

Sequence of ETV1 (P50549 whole entry): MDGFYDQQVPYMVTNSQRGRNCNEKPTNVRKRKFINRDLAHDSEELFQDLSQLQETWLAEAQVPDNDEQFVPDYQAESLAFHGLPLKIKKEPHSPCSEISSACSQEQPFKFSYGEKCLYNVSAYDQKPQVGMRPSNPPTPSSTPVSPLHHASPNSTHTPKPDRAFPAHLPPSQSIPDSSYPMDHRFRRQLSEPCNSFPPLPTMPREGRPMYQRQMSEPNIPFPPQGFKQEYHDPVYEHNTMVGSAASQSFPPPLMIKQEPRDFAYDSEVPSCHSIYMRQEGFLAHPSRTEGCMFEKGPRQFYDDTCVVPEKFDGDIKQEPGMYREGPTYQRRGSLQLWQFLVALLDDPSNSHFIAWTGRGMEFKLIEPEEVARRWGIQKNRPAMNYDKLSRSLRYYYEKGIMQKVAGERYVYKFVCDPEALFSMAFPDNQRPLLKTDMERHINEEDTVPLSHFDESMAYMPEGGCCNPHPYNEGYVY
Sequence of ETV5 (P41161 whole entry): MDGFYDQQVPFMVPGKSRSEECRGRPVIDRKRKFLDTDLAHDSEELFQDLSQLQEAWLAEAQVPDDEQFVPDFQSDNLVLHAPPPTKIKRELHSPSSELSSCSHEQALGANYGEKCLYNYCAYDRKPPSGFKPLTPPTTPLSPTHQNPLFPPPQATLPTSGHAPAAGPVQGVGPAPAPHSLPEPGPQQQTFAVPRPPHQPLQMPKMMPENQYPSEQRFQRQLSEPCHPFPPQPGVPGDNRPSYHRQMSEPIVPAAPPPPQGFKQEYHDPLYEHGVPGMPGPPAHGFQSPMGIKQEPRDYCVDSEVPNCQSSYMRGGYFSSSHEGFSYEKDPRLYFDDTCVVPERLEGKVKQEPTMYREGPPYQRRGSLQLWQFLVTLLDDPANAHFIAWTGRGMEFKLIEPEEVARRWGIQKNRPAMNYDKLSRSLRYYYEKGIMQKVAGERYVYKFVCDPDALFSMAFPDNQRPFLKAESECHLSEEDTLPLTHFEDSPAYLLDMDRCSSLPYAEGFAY
Sequence of ELF4 (Q99607 whole entry): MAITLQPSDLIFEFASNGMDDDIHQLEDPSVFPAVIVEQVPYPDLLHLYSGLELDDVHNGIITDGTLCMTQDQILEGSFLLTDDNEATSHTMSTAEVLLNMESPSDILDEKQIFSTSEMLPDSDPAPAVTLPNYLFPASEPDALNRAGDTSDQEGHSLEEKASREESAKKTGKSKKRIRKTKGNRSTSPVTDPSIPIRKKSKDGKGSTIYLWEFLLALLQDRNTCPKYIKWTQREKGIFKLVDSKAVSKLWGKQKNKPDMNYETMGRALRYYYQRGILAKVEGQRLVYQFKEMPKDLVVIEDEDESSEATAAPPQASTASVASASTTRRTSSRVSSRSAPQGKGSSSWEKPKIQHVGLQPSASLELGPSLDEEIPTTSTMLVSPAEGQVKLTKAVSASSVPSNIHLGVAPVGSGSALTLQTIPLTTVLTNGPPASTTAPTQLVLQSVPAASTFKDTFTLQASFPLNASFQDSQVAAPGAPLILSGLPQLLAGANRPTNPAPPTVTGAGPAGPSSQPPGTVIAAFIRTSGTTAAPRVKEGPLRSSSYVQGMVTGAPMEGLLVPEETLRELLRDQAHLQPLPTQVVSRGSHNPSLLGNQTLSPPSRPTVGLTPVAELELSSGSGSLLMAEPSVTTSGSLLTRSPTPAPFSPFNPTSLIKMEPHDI
Sequence of CRX (O43186 whole entry): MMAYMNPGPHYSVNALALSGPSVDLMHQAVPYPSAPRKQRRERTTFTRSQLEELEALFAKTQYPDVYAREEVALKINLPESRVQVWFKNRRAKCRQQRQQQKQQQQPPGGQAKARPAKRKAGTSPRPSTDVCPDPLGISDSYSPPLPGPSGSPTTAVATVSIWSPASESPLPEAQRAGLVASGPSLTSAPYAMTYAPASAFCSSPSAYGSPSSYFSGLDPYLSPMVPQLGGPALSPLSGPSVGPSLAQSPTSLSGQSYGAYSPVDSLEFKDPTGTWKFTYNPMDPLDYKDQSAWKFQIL
Sequence of ETV6 (P41212 whole entry): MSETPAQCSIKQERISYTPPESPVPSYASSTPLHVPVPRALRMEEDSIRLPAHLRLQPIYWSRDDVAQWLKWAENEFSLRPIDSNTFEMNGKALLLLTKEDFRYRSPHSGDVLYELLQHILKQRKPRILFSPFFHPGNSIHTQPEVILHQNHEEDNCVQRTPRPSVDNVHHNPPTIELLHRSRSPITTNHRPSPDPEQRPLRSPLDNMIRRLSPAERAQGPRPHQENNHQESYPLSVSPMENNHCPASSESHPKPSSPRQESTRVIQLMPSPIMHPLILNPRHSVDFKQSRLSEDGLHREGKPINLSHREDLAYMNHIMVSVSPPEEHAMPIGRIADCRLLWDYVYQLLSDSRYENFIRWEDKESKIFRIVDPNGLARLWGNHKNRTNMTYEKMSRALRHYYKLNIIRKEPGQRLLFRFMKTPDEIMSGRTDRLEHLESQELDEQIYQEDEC

| Sequence | binding signal (FEV) | binding signal (ETV5) | binding signal (SPIC) | binding signal (ELF4) | binding signal (ELK4) | binding signal (ETV2) | binding signal (ELF3) | binding signal (CRX) | binding signal (ETV1) | binding signal (ERF) | binding signal (ETV3L) | binding signal (ETS2) | binding signal (SPDEF) | binding signal (ETV7) | binding signal (ELF5) | binding signal (ETV3) | binding signal (ETV6) |
| --- | --- | --- | --- | --- | --- | --- | --- | --- | --- | --- | --- | --- | --- | --- | --- | --- | --- |
| GATATC | 4.01 fold enrichment (6-mer frequency, TF over GST control) | 1.6 fold enrichment (6-mer frequency, TF over GST control) | 1.41 fold enrichment (6-mer frequency, TF over GST control) | 1.34 fold enrichment (6-mer frequency, TF over GST control) | 1.49 fold enrichment (6-mer frequency, TF over GST control) | 1.51 fold enrichment (6-mer frequency, TF over GST control) | 1.59 fold enrichment (6-mer frequency, TF over GST control) | 1.02 fold enrichment (6-mer frequency, TF over GST control) | 1.51 fold enrichment (6-mer frequency, TF over GST control) | 1.56 fold enrichment (6-mer frequency, TF over GST control) | 1.46 fold enrichment (6-mer frequency, TF over GST control) | 1.49 fold enrichment (6-mer frequency, TF over GST control) | 1.92 fold enrichment (6-mer frequency, TF over GST control) | 1.34 fold enrichment (6-mer frequency, TF over GST control) | 1.74 fold enrichment (6-mer frequency, TF over GST control) | 1.61 fold enrichment (6-mer frequency, TF over GST control) | 1.51 fold enrichment (6-mer frequency, TF over GST control) |
| CGCTCA | 1.13 fold enrichment (6-mer frequency, TF over GST control) | 1.19 fold enrichment (6-mer frequency, TF over GST control) | 1.06 fold enrichment (6-mer frequency, TF over GST control) | 1.24 fold enrichment (6-mer frequency, TF over GST control) | 1.32 fold enrichment (6-mer frequency, TF over GST control) | 1.26 fold enrichment (6-mer frequency, TF over GST control) | 1.16 fold enrichment (6-mer frequency, TF over GST control) | 1.2 fold enrichment (6-mer frequency, TF over GST control) | 1.13 fold enrichment (6-mer frequency, TF over GST control) | 1.2 fold enrichment (6-mer frequency, TF over GST control) | 1.24 fold enrichment (6-mer frequency, TF over GST control) | 1.14 fold enrichment (6-mer frequency, TF over GST control) | 1.05 fold enrichment (6-mer frequency, TF over GST control) | 1.09 fold enrichment (6-mer frequency, TF over GST control) | 1.16 fold enrichment (6-mer frequency, TF over GST control) | 1.07 fold enrichment (6-mer frequency, TF over GST control) | 1.09 fold enrichment (6-mer frequency, TF over GST control) |

Reference: article PMC7862700, “An all-to-all approach to the identification of sequence-specific readers for epigenetic DNA modifications on cytosine”
